# Measurements: PubChem BioAssay AID382 (SGCOxCompounds, 2006)
# Calls of active or inactive are those of the source. The rule behind the calls is not given here.
# Target: Dual specificity protein kinase CLK1 (Homo sapiens) (UniProt P49759)
# Assay: CLK1 binders by thermal stabilization, biophysical, recombinant human kinase, DSF (AID 382)
# Settings: buffer 10 mM HEPES, stronger effect = higher value
# [1] = measured here: replicate experiment 2, at 10 µM, run 2, protein 2 µM, NaCl 150 mM
# Sequence of Dual specificity protein kinase CLK1 (Homo sapiens) (P49759 whole entry, looked up): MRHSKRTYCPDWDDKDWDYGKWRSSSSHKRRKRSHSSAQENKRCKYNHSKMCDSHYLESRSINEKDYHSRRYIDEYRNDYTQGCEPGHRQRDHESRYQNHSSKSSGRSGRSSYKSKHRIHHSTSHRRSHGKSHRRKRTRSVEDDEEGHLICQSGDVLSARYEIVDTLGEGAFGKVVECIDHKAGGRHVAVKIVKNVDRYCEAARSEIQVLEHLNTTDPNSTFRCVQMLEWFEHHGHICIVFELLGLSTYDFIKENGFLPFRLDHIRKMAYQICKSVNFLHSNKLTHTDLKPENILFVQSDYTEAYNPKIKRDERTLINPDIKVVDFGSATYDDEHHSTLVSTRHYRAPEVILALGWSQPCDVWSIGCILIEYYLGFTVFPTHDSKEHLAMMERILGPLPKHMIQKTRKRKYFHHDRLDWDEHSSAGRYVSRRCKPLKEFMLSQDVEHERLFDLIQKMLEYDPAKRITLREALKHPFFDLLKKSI
smiles,measurement,setting,value
N#C/C(=C1\Nc2ccccc2S1)c1ccnc(NCCc2cccnc2)n1,Tm shift,"at 10 µM, protein 2 µM, pH 7.5, NaCl 150 mM, with 50 µM L-Arg/L-Glu (1:1)",5.9 Celsius (active)
Cc1c2ccncc2c(C)c2c1[nH]c1ccccc12,Tm shift,"at 10 µM, protein 2 µM, pH 7.5, NaCl 150 mM, with 50 mM Arg/Glu",3.3 Celsius (active)
CCn1cnc2c(Nc3cccc(Cl)c3)nc(N[C@@H]3CCCC[C@@H]3N)nc21,Tm shift,[1],4.5 Celsius
COc1ccc2c(c1)/C(=C/c1cnc[nH]1)C(=O)N2,Tm shift,[1],3.4 Celsius
